ADAM10 inh: human ADAM10 inhibitors, primary screen, biochemical, QFRET, HTS | AID 720582, 2013 | inhibition, % at 7 µM | recombinant ADAM10, EDANS/DABCYL FRET peptide cleavage, 3 h | 370,000 tested, 0.62% active | Disintegrin and metalloproteinase domain-containing protein 10 (Homo sapiens), O14672;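 active = inhibition above a per-campaign cutoff equal to the mean of compounds falling between control-based bounds plus 3 SD, cut at about 20% in these data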;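 also: 0% = DMSO wells while the 100% control is not disclosed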
NPR1 activator: GC-A stimulated cGMP production enhancers – HEK293 GC-A cells, cGMP TR-FRET, EC30 ANP, primary screen. AID 1671463, 2021. 370,000 tested, 0.14% active. activation, % at 10 µM. Atrial natriuretic peptide receptor 1 (Homo sapiens), P16066. 0% at EC30 ANP, 100% saturating ANP; in the data active = activation above about 40%
NPR2 activator: human GC-B receptor activators, primary screen, HEK293 GC-B cells, cGMP TR-FRET, EC30 CNP | Atrial natriuretic peptide receptor 2 (Homo sapiens), P20594 | 0% at EC30 CNP, 100% saturating CNP | activation, % at 10 µM | 370,000 tested, 0.11% active | AID 1920062, 2024;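 active = activation at 10 µM reaching about 35% in either raw or pattern-adjusted values, limit read from the data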
Target sequence (P20594 whole entry, looked up): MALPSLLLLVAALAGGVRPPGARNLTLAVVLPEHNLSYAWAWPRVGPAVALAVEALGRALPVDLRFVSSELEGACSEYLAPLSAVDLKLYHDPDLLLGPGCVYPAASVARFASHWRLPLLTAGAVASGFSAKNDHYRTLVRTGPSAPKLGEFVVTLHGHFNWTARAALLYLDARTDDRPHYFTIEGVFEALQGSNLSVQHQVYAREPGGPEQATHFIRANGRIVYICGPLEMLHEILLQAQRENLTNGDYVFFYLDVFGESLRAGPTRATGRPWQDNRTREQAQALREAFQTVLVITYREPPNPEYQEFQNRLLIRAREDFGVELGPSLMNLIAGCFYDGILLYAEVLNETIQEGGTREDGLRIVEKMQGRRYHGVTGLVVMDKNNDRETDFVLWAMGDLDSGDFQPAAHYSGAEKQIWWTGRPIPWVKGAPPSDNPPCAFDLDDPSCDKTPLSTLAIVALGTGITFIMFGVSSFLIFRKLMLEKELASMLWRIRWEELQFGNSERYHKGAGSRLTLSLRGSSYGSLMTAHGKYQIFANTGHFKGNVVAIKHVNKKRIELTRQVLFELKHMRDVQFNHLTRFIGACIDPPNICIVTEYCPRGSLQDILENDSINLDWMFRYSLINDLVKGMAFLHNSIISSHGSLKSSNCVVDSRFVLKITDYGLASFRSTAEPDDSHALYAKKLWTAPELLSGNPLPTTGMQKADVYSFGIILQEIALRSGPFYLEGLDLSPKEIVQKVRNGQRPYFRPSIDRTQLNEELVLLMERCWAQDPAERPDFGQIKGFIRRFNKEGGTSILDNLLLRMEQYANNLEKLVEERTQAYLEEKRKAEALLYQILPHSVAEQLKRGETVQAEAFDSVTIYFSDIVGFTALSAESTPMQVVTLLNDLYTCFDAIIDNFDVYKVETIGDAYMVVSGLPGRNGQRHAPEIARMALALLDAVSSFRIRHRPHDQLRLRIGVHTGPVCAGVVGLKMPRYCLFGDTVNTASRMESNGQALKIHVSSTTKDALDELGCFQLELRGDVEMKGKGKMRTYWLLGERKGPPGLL
ADAM17 inh: ADAM17 inhibitors, primary screen, biochemical, QFRET; recombinant ADAM17, EDANS/DABCYL FRET peptide cleavage; inhibition, % at 6.95 µM; 370,000 tested, 0.83% active; AID 720648, 2013;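 active = inhibition above the mean of compounds lying between control limits plus 3 SD, set per campaign, cut at about 8.5% in these data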;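 also: 0% = DMSO-only wells as the low control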
ADAM10 confirm: human ADAM10 inhibitors, confirmation, biochemical, QFRET, triplicate | shares compounds with ADAM10 inh | ADAM10 QFRET peptide cleavage, EDANS fluorescence | inhibition, % at 6.95 µM | 2,100 tested, 1% active;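 active = inhibition above about 20% chosen separately for each screening run, limit read from the data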;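 also: 0% = DMSO wells and 100% = marimastat wells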
ADAM17 ctr: ADAM17 inhibitors, counter-screen for ADAM10 exosite inhibitor project, biochemical, QFRET, high throughput; shares compounds with ADAM10 inh; ADAM17 QFRET peptide cleavage, EDANS fluorescence; inhibition, % at 6.95 µM; 2,100 tested, 0.5% active; AID 743214, 2013;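 active = mean triplicate inhibition above the solvent-only control wells' mean plus 3 SD, cut at about 12% in these data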;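 also: 0% = DMSO wells and 100% = marimastat wells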
Starred values were filed as active, the others as inactive; i = inactive; nt = not tested or not shown. The list is not random: actives were taken first. Their share in the collection is about 1.3%.

SMILES	ADAM10 inh	NPR1 activator	NPR2 activator	ADAM17 inh	ADAM10 confirm	ADAM17 ctr
Cc1cc(S(=O)(=O)Nc2ccc(N3CCOCC3)cc2)ccc1Br	6	-2	-2	2	nt	nt
O=C1NC[C@H](c2ccccc2)OC(=O)[C@@H](Cc2ccc(F)cc2)CC/C=C/C[C@@H]1CC(=O)N(CCO)Cc1ccccc1	23*	-3	2	6	0	2
O=C(c1cc2ccccc2cc1O)N1CCN(c2cccc(Cl)c2)CC1	10	4	2	1	nt	nt
Cc1ccc(-c2cc(C(F)F)n3ncc(C(=O)N4CCCCC4c4cccnc4)c3n2)cc1 (centres undefined)	-14	-16	-17	-7	nt	nt
CCOC(=O)[C@H]1[C@H]2COc3ccc(Cl)cc3[C@@H]2N2C(=O)c3cc(Br)ccc3NC(=O)[C@@]12C	23*	-9	-21	6	5	1
CCn1nc(C)c(C(=O)Nc2cc(Oc3cc(C)cc(C)c3)cc([N+](=O)[O-])c2)c1C	21*	-9	-7	5	6	2
O=[N+]([O-])c1ccc(Nc2ccccc2O)c2nonc12	20*	-4	-5	4	0	0
CC(=O)N1Cc2cc(C(=O)NCC(F)(F)F)nc(-c3cccc(-c4cc5ccccc5o4)c3)c2[C@@H]1CCO	4	-2	-7	5	nt	nt
CCn1nc(C(=O)OC(C(=O)c2c[nH]c3ccccc23)c2ccccc2)c2ccccc2c1=O (centres undefined)	24*	-4	-1	7	11	5
CC(C)Oc1ccc(Cl)cc1Nc1nc(NCCO)nc(N2CCCC2)n1	21*	1	-4	7	4	2
CC(=O)c1ccc2c(c1)CCN2	-13	2	-3	-4	nt	nt
C=CCN(C)C(C#CCCCC)c1ccccc1 (centres undefined)	-4	-6	-7	-7	nt	nt
CC1(C)CC(=O)C=C(c2ccc(COC(=O)C(c3ccccc3)c3ccccc3)cc2)C1=O	20*	-1	8	6	3	0
CCOC(=O)c1ccc(NC(=S)NC(=O)c2cncc(Br)c2)cc1	75*	2	-6	-2	0	0
CC(C)NC(=O)Nc1ccc2c(c1)C(=O)N([C@H](C)CO)C[C@H](C)[C@@H](CN(C)S(=O)(=O)c1cccs1)O2	1	3	10	3	nt	nt
CC1C(=O)Nc2ccc(S(=O)(=O)NCCc3ccc(Cl)cc3)cc2NC1=O (centres undefined)	-16	1	3	-6	nt	nt
CN(C)S(=O)(=O)c1cccc(COC(=O)CNC(=O)c2ccc(Br)o2)c1	-2	0	-6	4	nt	nt
Cc1[nH]c2ccccc2c1N=Nc1ccccc1F	30*	2	-6	8	6	1
COc1ccccc1NC(=O)c1c(Nc2ccccc2F)sc(C(=O)Nc2cccc(Cl)c2)c1N	27*	-3	1	9.1*	19	7
COc1ccc(NC(C)C(=O)Nc2ccc(C#N)cc2)cc1Cl (centres undefined)	7	6	4	-4	nt	nt
O=C(NCc1ccc2c(c1)OCO2)c1ccc(CSCc2ccccc2Cl)o1	23*	-3	5	7	8	4
Cc1ccc(NS(=O)(=O)c2cc(C(=O)NCCSC3CCCCC3)ccc2C)cc1	21*	-5	9	6	3	2
COCCCNC(=O)[C@H](Cc1ccccc1)NC(=O)CC[C@H]1O[C@@H](n2ccc(=O)[nH]c2=O)[C@H](O)[C@@H]1O	-5	-1	2	-4	nt	nt
COc1cc(OC)c(N(C)S(=O)(=O)c2cccc(C(=O)OCC(=O)c3c[nH]c4ccccc34)c2)cc1Cl	32*	-1	-1	-1	14	5
Cc1ccc(S(=O)(=O)N(C)C[C@@H]2OCCCC[C@H](C)Oc3ccc(NC(=O)Nc4ccc(F)cc4)cc3C(=O)N([C@H](C)CO)C[C@H]2C)cc1	23*	2	0	8	7	3
SMILES	ADAM10 inh	NPR1 activator	NPR2 activator	ADAM17 inh	ADAM10 confirm	ADAM17 ctr
O=C(Nc1ccc(Cl)cc1)Nc1ccccc1NS(=O)(=O)c1cccs1	23*	7	2	8	4	1
CCOc1ccc(OCCC(=O)OCC(=O)Nc2cc(S(=O)(=O)N3CCOCC3)ccc2OC)cc1	-6	-3	2	-7	nt	nt
CC(C)C(=O)N[C@@H]1c2ccccc2CC[C@@H]1OCc1ccccc1	-22	0	-1	-4	nt	nt
CC(=O)C1=C(C)N(Cc2ccc(F)cc2)C(=S)NC1c1cccc(Br)c1 (centres undefined)	18	-4	-3	7	nt	nt
Clc1ccccc1C1CC(c2ccccc2)Nc2ncnn21 (centres undefined)	92*	-1	-4	-3	2	-1
Cc1cc(C)nc(NS(=O)(=O)c2ccc(NC(=O)c3cccs3)cc2)n1	-1	-8	-1	-3	nt	nt
C[C@@H]1CCCCO[C@H](CN(C)S(=O)(=O)c2cccs2)[C@@H](C)CN([C@H](C)CO)C(=O)c2cc(NC(=O)Nc3ccc4c(c3)OCO4)ccc2O1	20*	1	4	5	5	1
CCOc1cc(/C=N/NC(=O)c2cccc([N+](=O)[O-])c2)ccc1OS(=O)(=O)c1ccccc1	28*	2	1	6	4	1
COc1cc(C(=O)OCC(=O)N2CCCC2)cc2c1OCCO2	-3	-1	1	-1	nt	nt
Cc1ccc(OCc2nc3ccccc3n2C(C(=O)Nc2c(C)cccc2C)C2CC2)cc1 (centres undefined)	1	-15	-13	3	nt	nt
COc1ccc([C@H]2CC(=O)C=C(c3ccc4[nH]ccc4c3)C2)cc1OC	14	1	8	5	nt	nt
O=C(CC[C@H]1O[C@@H](n2ccc(=O)[nH]c2=O)[C@H](O)[C@@H]1O)NCc1cccc2ccccc12	7	1	0	3	nt	nt
CC(Oc1ccc(Br)cc1)C(=O)Nc1cc(Cl)ccc1N1CCN(C)CC1 (centres undefined)	20*	-26	-16	5	1	0
O=c1[nH][nH]c2c1C(c1ccc(F)cc1)OC(CCc1ccccc1)C2 (centres undefined)	20*	3	-2	7	3	1
CCOC(=O)[C@]12CCCC=C1N(Cc1ccc3c(c1)OCO3)C(=O)[C@H](CC(=O)NCc1ccc(OC)c(OC)c1)C2	-1	1	3	0	nt	nt
O=[N+]([O-])c1ccc(O)c(C=Nc2ccc3nc(-c4ccccc4)[nH]c3c2)c1	i	-3	-9	i	nt	nt
CCCN(CC(=O)Nc1cc(Cl)cc(Cl)c1)CC(=O)Nc1ccc(F)c(F)c1F	28*	-7	-8	13*	12	3

High-throughput results deposited in PubChem by several laboratories.
